The values that follow come from PubChem BioAssay.

SMILES strings stand for the structures. Values without a mark were called inactive. Records with an inconclusive call do not appear. Active and inactive are the calls of the source. Unless noted, no rule for the calls is given here.

Test [1] deals with ATP-dependent translocase ABCB1 (Homo sapiens) (UniProt P08183). The experiment in a line: MDR1 (ABCB1) efflux transporter inhibition, cell-based (AID 377; in the data active = fluorescence slope change above about 50%). Conditions: MDR1-expressing cells, fluorescent substrate accumulation slope; stronger effect = higher value; concentration not given here.
Sequence of ATP-dependent translocase ABCB1 (Homo sapiens) (P08183 whole entry, looked up): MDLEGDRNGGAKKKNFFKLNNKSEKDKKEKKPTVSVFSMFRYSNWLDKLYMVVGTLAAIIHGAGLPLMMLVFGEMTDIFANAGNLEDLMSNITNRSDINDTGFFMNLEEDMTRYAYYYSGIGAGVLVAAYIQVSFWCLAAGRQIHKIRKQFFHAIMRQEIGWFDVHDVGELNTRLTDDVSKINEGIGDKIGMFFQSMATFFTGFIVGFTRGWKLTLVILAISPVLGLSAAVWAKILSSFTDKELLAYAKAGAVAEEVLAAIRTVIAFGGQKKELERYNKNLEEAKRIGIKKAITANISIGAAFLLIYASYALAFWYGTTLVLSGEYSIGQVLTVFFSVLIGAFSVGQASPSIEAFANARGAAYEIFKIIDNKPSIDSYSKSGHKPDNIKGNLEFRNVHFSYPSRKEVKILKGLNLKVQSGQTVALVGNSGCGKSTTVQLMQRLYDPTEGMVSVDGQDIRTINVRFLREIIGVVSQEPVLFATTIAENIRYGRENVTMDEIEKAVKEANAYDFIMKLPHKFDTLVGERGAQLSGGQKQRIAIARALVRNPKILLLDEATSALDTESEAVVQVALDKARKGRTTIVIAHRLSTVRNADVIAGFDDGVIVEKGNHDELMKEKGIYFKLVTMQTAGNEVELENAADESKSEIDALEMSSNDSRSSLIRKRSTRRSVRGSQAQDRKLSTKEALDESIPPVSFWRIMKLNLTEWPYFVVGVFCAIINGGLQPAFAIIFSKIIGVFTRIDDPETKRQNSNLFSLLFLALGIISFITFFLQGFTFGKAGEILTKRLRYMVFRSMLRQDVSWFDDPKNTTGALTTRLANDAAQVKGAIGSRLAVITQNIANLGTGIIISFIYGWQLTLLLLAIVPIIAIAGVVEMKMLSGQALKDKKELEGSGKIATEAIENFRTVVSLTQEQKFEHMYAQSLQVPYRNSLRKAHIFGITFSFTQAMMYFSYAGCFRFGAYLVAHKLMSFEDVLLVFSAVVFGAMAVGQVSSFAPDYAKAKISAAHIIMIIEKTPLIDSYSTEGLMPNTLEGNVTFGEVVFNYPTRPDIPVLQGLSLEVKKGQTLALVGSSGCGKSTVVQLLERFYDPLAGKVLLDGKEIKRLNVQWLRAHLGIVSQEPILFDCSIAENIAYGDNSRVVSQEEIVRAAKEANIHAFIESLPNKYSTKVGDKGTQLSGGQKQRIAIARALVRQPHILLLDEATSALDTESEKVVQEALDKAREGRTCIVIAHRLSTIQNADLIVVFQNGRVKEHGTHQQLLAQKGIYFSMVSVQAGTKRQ
Test [2] can be described thus: circadian clock period modulators, cell-based, LOPAC library, luminescence reporter (AID 2774).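 Also: values are relative to mean of DMSO wells on each plate.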 Conditions: circadian reporter cells, at 7 µM, actives lie on both sides.
A short description of test [3]: hESC survival regulators, cell-based (AID 493140).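 Also: cells exposed to compounds for four days before counting.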 To be noted: human embryonic stem cell survival screen; stronger effect = higher value.

For the compound `NC(N)=N/N=C/c1c(Cl)cccc1Cl`, the fluorescence slope change in test [1] was 70.4% (active). In test [2], the period change is 0.195 h. For the same compound, the survival in test [3] is 17.8.

Consider `Cc1ccc(C(=O)Nc2ccc(S(=O)(=O)O)c3cc(S(=O)(=O)O)cc(S(=O)(=O)O)c23)cc1NC(=O)c1cccc(NC(=O)Nc2cccc(C(=O)Nc3cc(C(=O)Nc4ccc(S(=O)(=O)O)c5cc(S(=O)(=O)O)cc(S(=O)(=O)O)c45)ccc3C)c2)c1`, for which the period change in test [2] was 0.03 h.

For `Brc1c(NC2=NCCN2)ccc2nccnc12`, the period change in test [2] is -0.1 h.

In the case of `C=CC(N)CCC(=O)O` (stereo unspecified), in test [1], the fluorescence slope change is 52.2% (active). Also, the period change in test [2] was 0.105 h. Also, in test [3], the survival is 14.4.

Take `C[C@]12C=CC(=O)C=C1CC[C@H]1[C@@H]3C[C@@H](O)[C@](O)(C(=O)CO)[C@@]3(C)C[C@H](O)[C@@]12F`: the fluorescence slope change in test [1] was 27%. In addition, the period change in test [2] is -0.51 h. Besides, the survival in test [3] is 13.9.

Consider `COC(=O)[C@@H]1[C@H]2C[C@H]3c4[nH]c5ccccc5c4CCN3C[C@@H]2CC[C@@H]1O`, for which the fluorescence slope change in test [1] is 52.6% (active). Further, in test [2], the period change is 0.095 h. In addition, in test [3], the survival is 8.25.

`CN1CCC(=C2c3ccccc3C=Cc3ccccc32)CC1`: the fluorescence slope change in test [1] is 178% (active). The period change in test [2] was 0.015 h. Moreover, the survival in test [3] was 13.7.

For the compound `OCc1cc(C(O)CNCCCCCCOCCCCc2ccccc2)ccc1O` (stereo unspecified), the period change in test [2] is -0.06 h.

For `CC(C)NCC(O)COc1ccc(CCOCC2CC2)cc1` (stereo unspecified), the fluorescence slope change in test [1] is 1%. Further, in test [2], the period change is 0.03 h. For the same compound, the survival in test [3] was 8.33.

Consider `CC1(C)NC(=O)N(c2ccc([N+](=O)[O-])c(C(F)(F)F)c2)C1=O`, for which the period change in test [2] was 0.085 h. Moreover, in test [3], the survival was 0.917.

With `CN(C)CC[C@@H](c1ccc(Br)cc1)c1ccccn1`, in test [2], the period change was -0.05 h.

With `CC[N+](C)(C)Cc1ccccc1Br`, the period change in test [2] was 0.095 h. Further, the survival in test [3] is 6.92.

In the case of `COc1cc(-c2ccc(=O)[nH]n2)ccc1OC(F)F`, in test [2], the period change is -0.1 h. Besides, the survival in test [3] was 1.92.

`CCOC(=O)C1=C[C@]2(CC)CCCN3CCc4c(n1c1ccccc41)[C@@H]32`: the fluorescence slope change in test [1] is 107% (active). Also, in test [2], the period change was 0 h. Moreover, the survival in test [3] was 5.33.

Turning to `CN1CCN(C2=Nc3ccccc3Oc3ccc(Cl)cc32)CC1`, the fluorescence slope change in test [1] is 163% (active). The period change in test [2] is -0.045 h. Besides, the survival in test [3] was 12.

With `CCN1CCC[C@H]1CNC(=O)c1cc(S(N)(=O)=O)ccc1OC`, the period change in test [2] is -0.035 h.

For `CCOC(=O)c1ncn2c1CN(C)C(=O)c1cc(F)ccc1-2`, in test [2], the period change is -0.15 h.

With `COCCCC/C(=N\OCCN)c1ccc(C(F)(F)F)cc1`, in test [2], the period change is -0.015 h. Also, the survival in test [3] is 6.67.

Regarding `Oc1ccc(C2CNCCc3c2cc(O)c(O)c3Cl)cc1` (stereo unspecified), the period change in test [2] is 0.145 h.

Turning to `NC1CCN(c2cccc(Cl)n2)CC1`, in test [2], the period change was -0.02 h.

`COC(=O)Nc1nc2ccc(C(=O)c3cccs3)cc2[nH]1`: the fluorescence slope change in test [1] was 103% (active). Also, the period change in test [2] was -0.58 h. Also, the survival in test [3] is 1.17.

Turning to `CNCC(O)c1ccc(O)c(O)c1` (stereo unspecified), the period change in test [2] was -0.055 h.

With `Cc1cnc(NC(=O)C2=C(O)c3ccccc3S(=O)(=O)N2C)s1`, in test [2], the period change is -0.06 h.

On to `O=c1c(-c2ccc(O)cc2)coc2cc(O)cc(O)c12`, for which the period change in test [2] is 0 h.

Regarding `Cc1cn[nH]c1`, the period change in test [2] is 0.23 h.

In the case of `CCOC(=O)C1=C(C)NC(C)=C(C(=O)OC)C1c1cccc(Cl)c1Cl` (stereo unspecified), the fluorescence slope change in test [1] is 28.6%. Besides, the period change in test [2] was -0.06 h. Further, the survival in test [3] is 15.7.

Regarding `CC(=O)OC(C)C[N+](C)(C)C` (stereo unspecified), in test [1], the fluorescence slope change was -0.2%. For the same compound, in test [2], the period change is -0.04 h. In addition, the survival in test [3] is 1.33.

For the compound `CN1C(C)(C)CCCC1(C)C`, the fluorescence slope change in test [1] was 17%. In addition, the period change in test [2] was -0.07 h. For the same compound, the survival in test [3] is 3.5.

As to `Cc1scc2c1N(C(=O)CN1CCN(C)CC1)c1ccccc1NC2=O`, the fluorescence slope change in test [1] is 65.1% (active). In addition, the period change in test [2] is 0.165 h. Moreover, in test [3], the survival was 11.3.

On to `CO[C@@]1(NC(=O)CSCC#N)C(=O)N2C(C(=O)O)=C(CSc3nnnn3C)CS[C@@H]21`, for which the fluorescence slope change in test [1] is 20.3%. Besides, in test [2], the period change is -0.07 h. In addition, the survival in test [3] is 4.83.

With `C[C@]12C[C@H](O)[C@H]3[C@@H](CCC4=CC(=O)CC[C@@]43C)[C@@H]1CC[C@@H]2C(=O)CO`, the period change in test [2] was -0.34 h. For the same compound, in test [3], the survival is 6.08.

As to `C[C@](N)(Cc1ccc(O)cc1)C(=O)O`, in test [2], the period change is -0.34 h.

With `CC(C(=O)O)c1ccc(CC2CCCC2=O)cc1` (stereo unspecified), in test [2], the period change was -0.055 h.

Turning to `COc1cc(C(=O)OCCCN2CCCN(CCCOC(=O)c3cc(OC)c(OC)c(OC)c3)CC2)cc(OC)c1OC`, in test [1], the fluorescence slope change is 100% (active). Also, the period change in test [2] was -0.025 h. Also, the survival in test [3] is 9.25.

Consider `COc1cc2nc(N3CCN(C(=O)C4COc5ccccc5O4)CC3)nc(N)c2cc1OC` (stereo unspecified), for which the fluorescence slope change in test [1] was 75.1% (active). The period change in test [2] was 0.11 h. The survival in test [3] is 4.33.

With `O=C(c1ccc(F)cc1)C1CCN(CCn2c(=O)[nH]c3ccccc3c2=O)CC1`, the fluorescence slope change in test [1] was -1%. Moreover, in test [2], the period change is 0 h. Further, in test [3], the survival was 12.7.

`CC(=O)O[C@]1(C(C)=O)CC[C@H]2[C@@H]3C=C(Cl)C4=CC(=O)[C@@H]5C[C@@H]5[C@]4(C)[C@H]3CC[C@@]21C`: the period change in test [2] is 0.03 h.

With `NC(N)=NC(=O)Cc1c(Cl)cccc1Cl`, the fluorescence slope change in test [1] was 82% (active). The period change in test [2] was 0.09 h. Moreover, in test [3], the survival was 7.33.

Regarding `C[C@]12CC[C@@H]3c4ccc(O)cc4CC[C@H]3[C@@H]1CCC2=O`, the period change in test [2] is -0.125 h. Moreover, the survival in test [3] was 2.5.
